Inconclusive results are not listed. Active and inactive are the calls of the source. Calls come from the whole dose curve; as a rule, active = well fitted curve in the direction sought with a large enough effect in the repeat runs; inconclusive = weak or mixed curves; inactive = no such curve, though single readings can be large; an effect the other way counts as inactive or inconclusive.
Legend:
[1] = A CellTox Green Cytotoxicity Assay to monitor cytotoxicity in HEK293 cells - 40 hour (AID 1224871); conditions: CellTox Green fluorescence; series mostly up to 76.8 µM; note: nearly all actives have a fitted effect of over 45% in size
Procedure, shortened: (§1)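 Fluorescence intensity, read at 0, 8, 16, 24, 32 and 40 h of compound treatment, reflected dye binding to DNA of dead HEK293 cells; compounds (23 nL, DMSO) were added 5 h after plating cells with reagent.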

[2] = qHTS RealTime-Glo MT Cell Viability Assay in HEK293 cells - 16 hour (AID 1224872); conditions: RealTime-Glo luminescence; series mostly up to 76.8 µM; note: top concentration of the series differs between compounds; nearly all actives have a fitted effect of over 50% in size
Procedure, shortened: (§2)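 Viability tracked continuously by luminescence as live cells reduce a prosubstrate for NanoLuc; HEK293 cells preincubated 5 h, compound-treated at 37 C, and read at 0, 8, 16, 24, 32 and 40 h.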

[3] = qHTS RealTime-Glo MT Cell Viability Assay in HepG2 cells - 8 hour (AID 1224873); conditions: RealTime-Glo luminescence; series mostly up to 76.8 µM; note: nearly all actives have a fitted effect of over 55% in size
Procedure, shortened: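 HepG2 cells (600/well) mixed with RealTime-Glo MT reagent, settled 5 h at 37 C/5% CO2 before compound addition. Nonlytic NanoLuc luminescence from viable-cell prosubstrate reduction read repeatedly during 40 h treatment at 37 C.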

[4] = qHTS RealTime-Glo MT Cell Viability Assay in HEK293 cells - 40 hour (AID 1224874); conditions: RealTime-Glo luminescence; max response: active compounds read low; note: nearly all actives have a fitted effect of over 50% in size
Procedure, shortened: (§3)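 Viable HEK293 cells reduce a cell-permeant prosubstrate; the product diffuses out and is consumed by NanoLuc in the medium to give light. Compounds went in after a 5 h incubation and plates were read over the treatment course.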

[5] = A CellTox Green Cytotoxicity Assay to monitor cytotoxicity in HEK293 cells - 24 hour (AID 1224875); conditions: CellTox Green fluorescence; series mostly up to 76.8 µM; note: nearly all actives have a fitted effect of over 45% in size
Procedure, shortened: as §1

[6] = A CellTox Green Cytotoxicity Assay to monitor cytotoxicity in HepG2 cells - 16 hour (AID 1224876); conditions: CellTox Green fluorescence; series mostly up to 76.8 µM; note: nearly all actives have a fitted effect of over 45% in size
Procedure, shortened: (§4)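 Using 1536-well format, dye-containing HepG2 suspension was seeded, allowed 5 h at 37 C/5% CO2, dosed by pintool with compounds, positive and negative controls, and imaged for fluorescence across 40 h.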

[7] = qHTS RealTime-Glo MT Cell Viability Assay in HepG2 cells - 32 hour (AID 1224877); conditions: RealTime-Glo luminescence; series mostly up to 76.8 µM; note: nearly all actives have a fitted effect of over 55% in size
Procedure, shortened: (§5)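 Viability was tracked continuously by NanoLuc luminescence from prosubstrate reduced by living HepG2 cells, at successive time points over 40 h of compound exposure. Cells with reagent were preincubated 5 h at 37 °C before compound addition.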

[8] = A CellTox Green Cytotoxicity Assay to monitor cytotoxicity in HepG2 cells - 24 hour (AID 1224878); conditions: CellTox Green fluorescence; series mostly up to 76.8 µM; note: nearly all actives have a fitted effect of over 45% in size
Procedure, shortened: as §4

[9] = qHTS RealTime-Glo MT Cell Viability Assay in HEK293 cells - 0 hour (AID 1224880); conditions: RealTime-Glo luminescence; series mostly up to 76.8 µM
Procedure, shortened: as §3

[10] = A CellTox Green Cytotoxicity Assay to monitor cytotoxicity in HEK293 cells - 32 hour (AID 1224881); conditions: CellTox Green fluorescence; series mostly up to 76.8 µM; note: nearly all actives have a fitted effect of over 40% in size
Procedure, shortened: as §1

[11] = A CellTox Green Cytotoxicity Assay to monitor cytotoxicity in HepG2 cells - 0 hour (AID 1224882); conditions: CellTox Green fluorescence; series mostly up to 76.8 µM; note: nearly all actives have a fitted effect of over 35% in size
Procedure, shortened: as §4

[12] = A CellTox Green Cytotoxicity Assay to monitor cytotoxicity in HepG2 cells - 32 hour (AID 1224883); conditions: CellTox Green fluorescence; series mostly up to 76.8 µM; note: nearly all actives have a fitted effect of over 50% in size; note: potency is the fitted concentration of half-maximal effect
Procedure, shortened: as §4

[13] = A CellTox Green Cytotoxicity Assay to monitor cytotoxicity in HEK293 cells - 8 hour (AID 1224884); conditions: CellTox Green fluorescence; series mostly up to 76.8 µM; note: nearly all actives have a fitted effect of over 35% in size
Procedure, shortened: as §1

[14] = qHTS RealTime-Glo MT Cell Viability Assay in HepG2 cells - 16 hour (AID 1224885); conditions: RealTime-Glo luminescence; series mostly up to 76.8 µM; note: nearly all actives have a fitted effect of over 50% in size
Procedure, shortened: as §5

[15] = qHTS RealTime-Glo MT Cell Viability Assay in HEK293 cells - 24 hour (AID 1224886); conditions: RealTime-Glo luminescence; series mostly up to 76.8 µM
Procedure, shortened: as §2

[16] = qHTS RealTime-Glo MT Cell Viability Assay in HEK293 cells - 8 hour (AID 1224887); conditions: RealTime-Glo luminescence; series mostly up to 76.8 µM
Procedure, shortened: as §3

[17] = A CellTox Green Cytotoxicity Assay to monitor cytotoxicity in HEK293 cells - 16 hour (AID 1224888); conditions: CellTox Green fluorescence; series mostly up to 76.8 µM; note: nearly all actives have a fitted effect of over 35% in size
Procedure, shortened: as §1

[18] = qHTS RealTime-Glo MT Cell Viability Assay in HepG2 cells - 0 hour (AID 1224889); conditions: RealTime-Glo luminescence; series mostly up to 76.8 µM; note: nearly all actives have a fitted effect of over 50% in size
Procedure, shortened: as §5

[19] = A CellTox Green Cytotoxicity Assay to monitor cytotoxicity in HepG2 cells - 40 hour (AID 1224879); conditions: CellTox Green fluorescence; series mostly up to 76.8 µM; note: nearly all actives have a fitted effect of over 40% in size; note: potency is the fitted concentration of half-maximal effect
Procedure, shortened: as §4
% is set by controls: 0 for no effect and ±100 for the full control effect.

CC(C)=CCCC(C)CCOC=O (stereo unspecified)
inactive: Potency [1] | Potency [2] | outcome [3] | max response [4] 13.4% | Potency [5] | Potency [6] | Potency [7] | Potency [8] | outcome [9] | Potency [10] | Potency [11] | Potency [12] | Potency [13] | outcome [14] | Potency [15] | Potency [16] | Potency [17] | Potency [18]

C=O
inactive: Potency [1] | outcome [3] | max response [4] -2.52% | Potency [5] | Potency [6] | Potency [7] | Potency [8] | Potency [19] | outcome [9] | Potency [10] | Potency [11] | Potency [12] | Potency [13] | outcome [14] | Potency [15] | Potency [16] | Potency [17] | Potency [18]

CCCCC(=O)O[C@]1(C(=O)CO)[C@H](C)C[C@H]2[C@@H]3CCC4=CC(=O)C=C[C@]4(C)[C@@]3(F)[C@@H](O)C[C@@]21C
inactive: Potency [1] | Potency [2] | outcome [3] | max response [4] 0.0182% | Potency [5] | Potency [6] | Potency [7] | Potency [19] | outcome [9] | Potency [10] | Potency [11] | Potency [12] | Potency [13] | outcome [14] | Potency [15] | Potency [16] | Potency [17]

CC(=O)OC1C2(C)CCC(C2)C1(C)C (stereo unspecified)
inactive: Potency [2] | outcome [3] | max response [4] -0.0469% | Potency [5] | Potency [6] | Potency [7] | Potency [8] | Potency [19] | outcome [9] | Potency [10] | Potency [11] | Potency [13] | outcome [14] | Potency [15] | Potency [16] | Potency [17] | Potency [18]

CN(C)C(=O)NC1(c2ccccc2)CCN(CCC[C@]2(c3ccc(Cl)c(Cl)c3)CCCN(C(=O)c3ccccc3)C2)CC1
inactive: viability change, negative = cytotoxic [3] -6.85% [at 15.8 µM] | activity change [5] 4.75% [at 15.8 µM, active compounds read high] | cytotoxicity increase [6] 15.3% [at 15.8 µM] | activity change, negative = cytotoxic [7] -9.2% [at 15.8 µM] | cytotoxicity [8] 19.6% [at 15.8 µM] | activity change, negative = cytotoxicity [9] 0.507% [at 15.8 µM] | cytotoxicity increase [10] 19.1% [at 15.8 µM] | cytotoxicity [11] -1.48% [at 15.8 µM] | cytotoxicity increase [13] -1.4% [at 15.8 µM] | activity change, negative = cytotoxic [14] -10.4% [at 15.8 µM] | activity change, negative = cytotoxicity [16] -28.2% [at 15.8 µM] | activity change [17] -0.407% [at 15.8 µM, active compounds read high] | activity change, negative = cytotoxicity [18] -2.18% [at 15.8 µM]

OCC(CBr)(CBr)CBr
inactive: Potency [2] | outcome [3] | Potency [5] | Potency [6] | Potency [7] | Potency [8] | Potency [19] | outcome [9] | Potency [10] | Potency [11] | Potency [12] | Potency [13] | outcome [14] | Potency [15] | Potency [16] | Potency [18]

CCCS(=O)c1ccc2nc(NC(=O)OC)[nH]c2c1 (stereo unspecified)
active: Potency [19] 12 µM | Potency [12] 16.9 µM
inactive: Potency [2] | outcome [3] | Potency [5] | Potency [6] | Potency [7] | Potency [8] | outcome [9] | Potency [10] | Potency [11] | Potency [13] | outcome [14] | Potency [15] | Potency [16] | Potency [17] | Potency [18]

Reference: PubChem BioAssay (Tox21)
